From paper PMC10668032, “Altered binding affinity of SIX1-Q177R correlates with enhanced WNT5A and WNT pathway effector expression in Wilms tumor” come the findings set out here.

Whole data set: some 33,000 sequences, median “e-score” near -0.05, cut for the highest 2% near 0.38. The full list was thinned out, with the highest values kept by preference.

The experiment addresses T1, SIX1-Q177R homeodomain (human, UniProt Q15475 108-198, Q177R).
T1 sequence: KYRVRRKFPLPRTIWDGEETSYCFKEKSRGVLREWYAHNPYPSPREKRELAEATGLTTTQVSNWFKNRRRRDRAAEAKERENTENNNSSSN
Nature of the experiment: universal protein binding microarray; Universal all-10-mer PBM (8x60K, AMADID 030236), 300 nM GST-tagged protein, Alexa Fluor 488 anti-GST; buffer, salt, pH and temperature not stated (as in Berger); high values mean tight binding. The conditions noted are these: protein: ivt; tags: N-terminal GST; dsDNA, one strand shown. An outline of the steps:
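GST-tagged homeodomains were made by in vitro transcription/translation and quantified by anti-GST western blot against a recombinant GST standard curve. They were applied in duplicate at 300 nM final concentration to universal 'all 10-mer' protein binding microarrays (8×60K format). Binding was quantified as 8-mer E-scores with the Universal PBM Analysis Suite.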
As to AGATGGTG, the binding signal stood at 0.2726 ± 0.000212 E-score. As to AACGGGTG, the binding signal is 0.314 ± 0.00327 E-score. Regarding ACCCATCG, the binding signal was determined as 0.179 ± 0.0324 E-score. Consider AACACCCG, for which the binding signal is 0.466 E-score. In the case of CGTGTTAC, the binding signal is 0.408 ± 0.00576 E-score. To GTGACACA belongs 0.333 ± 0.0417 E-score; to CACTGTTA, 0.255 ± 0.0243 E-score. As for TGGGGTAA, the binding signal came out at 0.26 ± 0.0142 E-score. Turning to AGGGGTAA, the binding signal is 0.224 ± 0.0133 E-score.

Turning to CGTGTTGA, the binding signal was determined as 0.358 ± 0.0177 E-score. Turning to GGGTAGGA, the binding signal came to 0.213 ± 0.0147 E-score. For the sequence AATCCACA, the binding signal was found to be 0.155 ± 0.0214 E-score. Take CCCACCCG: the binding signal is 0.194 ± 0.0228 E-score. Consider CTCGAGTA, for which the binding signal turned out to be 0.164 ± 0.00196 E-score.

On to GATGACAC, for which the binding signal worked out at 0.4656 ± 0.00203 E-score. With ATCGTGTC, the binding signal is 0.413 ± 0.0104 E-score. To AGTAGGTG belongs 0.279 ± 0.025 E-score; to CGGCGTAC, 0.209 ± 0.00229 E-score; to ACAATACA, 0.194 ± 0.0158 E-score. To AACAAGGG belongs 0.177 ± 0.0185 E-score.

For the sequence CTGACCCC, the binding signal is 0.283 ± 0.0439 E-score. As to CACCCCTC, the binding signal is 0.3928 ± 0.00375 E-score. As for AGGGTAGG, the binding signal stood at 0.176 ± 0.00576 E-score. With ATCGGTGC, the binding signal is 0.204 ± 0.0156 E-score. Take ACACTGGA: the binding signal was determined as 0.3915 ± 0.0011 E-score. On to CACGCGTA, for which the binding signal stood at 0.184 ± 0.0106 E-score. To ACACTCAT belongs 0.388 ± 0.0116 E-score; to GTCACACA, 0.215 ± 0.0441 E-score; to AACACCAC, 0.4833 ± 0.00244 E-score. Regarding GGAAACAC, the binding signal came to 0.374 ± 0.004 E-score. In the case of ACACCAAC, the binding signal is 0.4617 ± 0.00175 E-score. The figure for ACGTAGAG is 0.156 ± 0.0478 E-score; for CTAGATAC it is 0.165 ± 0.0452 E-score. To ACCCGCCC belongs 0.243 ± 0.0168 E-score. The figure for AGTATCAT is 0.259 ± 0.0404 E-score; for ACTAGGTG it is 0.218 ± 0.00902 E-score. TAGTAGCA: the binding signal came to 0.159 ± 0.00204 E-score. The figure for CCGGGGAA is 0.18 ± 0.0043 E-score. For the sequence AGGGGTAG, the binding signal worked out at 0.269 ± 0.00879 E-score. Take GGCGATAC: the binding signal amounted to 0.174 ± 0.0165 E-score.

For ACCACGCA, the binding signal was 0.24 ± 0.0201 E-score.

With GGAACCCC, the binding signal was found to be 0.165 ± 0.0247 E-score. In the case of ACCGGGTA, the binding signal is 0.212 ± 0.00998 E-score.

Take ACACCCAG: the binding signal was determined as 0.4602 ± 0.00339 E-score.

Turning to AATGGACA, the binding signal was found to be 0.174 ± 0.00513 E-score.

Consider GTGAGCAC, for which the binding signal was 0.159 ± 0.0143 E-score.

In the case of ACGCGGCG, the binding signal is 0.229 ± 0.0107 E-score.

Turning to GACACCTC, the binding signal amounted to 0.4825 ± 0.00161 E-score. As for AGACACAC, the binding signal is 0.316 ± 0.0332 E-score. In the case of CCCCAAGC, the binding signal was determined as 0.228 ± 0.0222 E-score. Turning to TCTTGACA, the binding signal was determined as 0.167 ± 0.0124 E-score.

Regarding ACCCCCTC, the binding signal is 0.324 ± 0.00733 E-score.

Turning to AACGGAGT, the binding signal amounted to 0.152 ± 0.031 E-score. Consider CATCCACA, for which the binding signal was found to be 0.177 ± 0.00969 E-score. To ACCCTAGT belongs 0.269 ± 0.00753 E-score. In the case of CACGGGGA, the binding signal turned out to be 0.199 ± 0.0103 E-score.

As for CAGCACAC, the binding signal was 0.269 ± 0.0132 E-score.

As to GTACGACA, the binding signal stood at 0.297 ± 0.0138 E-score.

Consider AGGGTGTC, for which the binding signal amounted to 0.4879 ± 0.00164 E-score.

With CAACACTG, the binding signal is 0.323 ± 0.00702 E-score. As for AGGGATCC, the binding signal amounted to 0.212 ± 0.0252 E-score.

On to ACCCTGCT, for which the binding signal was determined as 0.19 ± 0.00245 E-score. With AAAGGGGT, the binding signal was found to be 0.162 ± 0.0302 E-score. Turning to AATAGCAC, the binding signal was determined as 0.202 ± 0.00634 E-score. To GGGTATTA belongs 0.161 ± 0.054 E-score; to GTGTTGGA, 0.414 ± 0.0127 E-score; to ACCCGACC, 0.223 ± 0.0107 E-score. Regarding AGAAGGTG, the binding signal amounted to 0.302 ± 0.0205 E-score. As to TCCTAGGA, the binding signal turned out to be 0.22 ± 0.0107 E-score. Take CACCCAGA: the binding signal came to 0.189 ± 0.0293 E-score.

Regarding CTCCCCGC, the binding signal came out at 0.168 ± 0.0157 E-score.

Take CTGATACC: the binding signal was found to be 0.312 ± 0.00631 E-score. The figure for AAACACGT is 0.307 ± 0.0183 E-score. On to CGCACTAC, for which the binding signal came to 0.152 ± 0.0379 E-score. Turning to GTGAACAC, the binding signal was determined as 0.4118 ± 0.00099 E-score.

Take ACACTGGT: the binding signal was found to be 0.4256 ± 0.00135 E-score. For CACTGGCA, the binding signal worked out at 0.28 ± 0.0195 E-score. As to ACACTCGA, the binding signal came out at 0.358 ± 0.0137 E-score.

As to CACTCCCG, the binding signal was found to be 0.1824 ± 0.000608 E-score. Regarding GTCAACAC, the binding signal amounted to 0.38 ± 0.00874 E-score. The figure for ATCCGACC is 0.153 ± 0.0521 E-score; for GCGGGGGA it is 0.157 ± 0.00972 E-score; for GTGTCCGA it is 0.413 ± 0.0127 E-score. GTATCTGA: the binding signal turned out to be 0.236 ± 0.00609 E-score. As for TCACACCA, the binding signal turned out to be 0.434 ± 0.00571 E-score.

With GGACACTA, the binding signal was 0.358 ± 0.00739 E-score. ACATTCGG: the binding signal was determined as 0.311 ± 0.0104 E-score.
